In PubChem BioAssay one finds composite z-score and z-score data, which are given here for 14 compounds.

Calls of active or inactive are those of the source.

Experiment [1] in a line: binders of probe aFSTL3 on microarray, primary screen, stem cell growth factor project, biochemical, small-molecule microarray, fluorescence 635/667 (AID 1064).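 Also: measures binding of the biotinylated anti-FSTL3 antibody to printed compounds.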 The settings on record: higher = more signal.
A short description of experiment [2]: binders from COS7 lysate, DM2A8 probe, primary screen, torsin A project, cell lysate, small-molecule microarray, fluorescence 635/667 (AID 1065). The conditions noted are these: higher = more signal, COS7 lysate expressing mutant human TOR1A.
Experiment [3] can be described thus: binders of probe aFGF2 on microarray, primary screen, stem cell growth factor project, biochemical, small-molecule microarray, fluorescence 635/667 (AID 1067).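 Also: measures binding of biotinylated aFGF2 protein to printed compounds on slides; z-score merges feature fluorescence and signal-to-noise across triplicate slides.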 The conditions noted are these: higher = more signal.
A short description of experiment [4]: binders of probe aFGF10 on microarray, primary screen, stem cell growth factor project, biochemical, small-molecule microarray, fluorescence 635/667 (AID 1071).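 Also: score merges 667 nm spot intensity and signal to noise from triplicate slides.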 The settings on record: higher = more signal.
Experiment [5] deals with Neurogenic locus notch homolog protein 2 (Homo sapiens) (UniProt Q04721). As to the kind of experiment: Notch2 binders on small-molecule microarrays, primary screen, biochemical, small-molecule microarray, 635 nm fluorescence, stem cell growth factors (AID 1073). The conditions noted are these: Notch2 binding, higher = more signal.
Chain of Neurogenic locus notch homolog protein 2 (Homo sapiens) (Q04721 whole entry, looked up, canonical isoform): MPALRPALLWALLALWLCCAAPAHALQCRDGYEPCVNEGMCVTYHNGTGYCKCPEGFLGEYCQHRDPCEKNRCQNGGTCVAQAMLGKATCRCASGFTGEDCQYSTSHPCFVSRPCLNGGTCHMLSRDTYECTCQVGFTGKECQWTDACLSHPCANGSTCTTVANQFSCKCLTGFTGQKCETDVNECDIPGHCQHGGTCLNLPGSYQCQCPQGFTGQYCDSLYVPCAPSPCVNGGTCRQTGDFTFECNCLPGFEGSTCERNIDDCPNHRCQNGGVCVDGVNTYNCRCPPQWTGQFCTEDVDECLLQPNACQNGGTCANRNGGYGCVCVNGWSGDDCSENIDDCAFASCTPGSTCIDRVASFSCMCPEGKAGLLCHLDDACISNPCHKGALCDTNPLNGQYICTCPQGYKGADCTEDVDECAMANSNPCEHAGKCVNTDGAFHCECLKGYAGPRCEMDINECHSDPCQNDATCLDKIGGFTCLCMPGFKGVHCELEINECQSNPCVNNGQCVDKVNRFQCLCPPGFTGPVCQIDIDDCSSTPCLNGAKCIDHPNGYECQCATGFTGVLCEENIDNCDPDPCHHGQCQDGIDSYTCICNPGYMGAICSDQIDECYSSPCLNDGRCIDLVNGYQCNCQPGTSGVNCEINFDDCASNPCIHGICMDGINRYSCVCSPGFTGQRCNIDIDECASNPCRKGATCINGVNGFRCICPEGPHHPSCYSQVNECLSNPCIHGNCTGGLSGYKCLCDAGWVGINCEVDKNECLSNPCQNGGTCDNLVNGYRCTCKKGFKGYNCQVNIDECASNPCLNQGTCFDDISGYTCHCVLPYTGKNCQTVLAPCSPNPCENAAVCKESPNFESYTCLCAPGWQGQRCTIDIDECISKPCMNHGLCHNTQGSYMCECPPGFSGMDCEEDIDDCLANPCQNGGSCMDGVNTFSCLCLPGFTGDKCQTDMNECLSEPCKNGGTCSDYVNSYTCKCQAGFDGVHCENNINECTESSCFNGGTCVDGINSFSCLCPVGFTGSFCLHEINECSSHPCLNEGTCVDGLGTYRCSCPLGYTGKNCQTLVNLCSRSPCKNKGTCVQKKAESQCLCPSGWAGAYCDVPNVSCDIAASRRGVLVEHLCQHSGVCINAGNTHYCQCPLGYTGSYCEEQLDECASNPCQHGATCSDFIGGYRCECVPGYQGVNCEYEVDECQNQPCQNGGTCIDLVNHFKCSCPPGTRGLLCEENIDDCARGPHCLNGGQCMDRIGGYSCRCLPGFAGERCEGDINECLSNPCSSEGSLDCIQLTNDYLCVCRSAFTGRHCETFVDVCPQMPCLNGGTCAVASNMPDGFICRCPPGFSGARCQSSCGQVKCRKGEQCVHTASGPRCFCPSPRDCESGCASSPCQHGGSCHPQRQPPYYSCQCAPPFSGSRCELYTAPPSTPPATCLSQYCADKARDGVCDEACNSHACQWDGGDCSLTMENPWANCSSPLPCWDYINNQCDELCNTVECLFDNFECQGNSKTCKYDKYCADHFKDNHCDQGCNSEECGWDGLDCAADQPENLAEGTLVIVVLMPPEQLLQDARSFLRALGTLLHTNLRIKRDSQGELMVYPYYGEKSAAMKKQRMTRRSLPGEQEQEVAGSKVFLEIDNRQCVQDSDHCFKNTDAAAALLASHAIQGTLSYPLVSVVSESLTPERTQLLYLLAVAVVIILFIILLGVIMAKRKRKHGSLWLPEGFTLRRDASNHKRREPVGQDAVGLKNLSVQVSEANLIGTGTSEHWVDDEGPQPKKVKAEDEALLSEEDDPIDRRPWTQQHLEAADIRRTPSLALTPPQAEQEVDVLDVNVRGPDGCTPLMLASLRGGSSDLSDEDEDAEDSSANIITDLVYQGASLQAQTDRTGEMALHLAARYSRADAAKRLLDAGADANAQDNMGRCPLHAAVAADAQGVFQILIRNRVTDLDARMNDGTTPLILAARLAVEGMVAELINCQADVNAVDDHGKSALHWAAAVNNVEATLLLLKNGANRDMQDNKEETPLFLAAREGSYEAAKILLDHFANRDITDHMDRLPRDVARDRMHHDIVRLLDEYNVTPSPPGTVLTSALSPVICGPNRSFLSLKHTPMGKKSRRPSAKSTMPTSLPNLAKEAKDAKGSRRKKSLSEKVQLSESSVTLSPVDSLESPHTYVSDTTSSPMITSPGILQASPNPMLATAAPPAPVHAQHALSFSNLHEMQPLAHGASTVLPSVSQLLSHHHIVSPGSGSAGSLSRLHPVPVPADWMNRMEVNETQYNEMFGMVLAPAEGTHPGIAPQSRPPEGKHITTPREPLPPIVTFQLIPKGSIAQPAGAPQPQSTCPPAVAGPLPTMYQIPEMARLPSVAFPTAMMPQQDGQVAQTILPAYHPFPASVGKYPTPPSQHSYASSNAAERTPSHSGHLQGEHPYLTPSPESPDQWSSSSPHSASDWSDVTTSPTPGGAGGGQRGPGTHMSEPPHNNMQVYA
Experiment [6] addresses Pro-neuregulin-1, membrane-bound isoform (Homo sapiens) (UniProt Q02297). As to the kind of experiment: NRG1 binders on small-molecule microarrays, primary screen, psychiatric disease protein project, biochemical, small-molecule microarray, fluorescence 635/667 (AID 1075).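 Also: score combines 667 nm spot fluorescence with signal to noise.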 The settings on record: NRG1 binding, 635 nm fluorescence, higher = more signal.
Experiment [7] relates to Neuregulin-1 EGF-like domain. As to the kind of experiment: binders of neuregulin-1 EGF-like domain, primary screen, biochemical, small-molecule microarray, 635 nm fluorescence (AID 1081).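 Also: binding of the protein to compounds printed on small-molecule microarray slides.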 The settings on record: small-molecule microarray binding, higher = more signal.
A short description of experiment [8]: FRG1 promoter luciferase signal modulators, primary screen, FRG1 inhibition for FSHD, cell-based, C2C12 myotubes, firefly/Renilla luciferase, luminescence (AID 1084). The conditions noted are these: higher = more signal, called active from +8 up or from −8 down.
Experiment [9] is described as follows: binders of probe aFST on microarray, primary screen, stem cell growth factor project, biochemical, small-molecule microarray, fluorescence 635/667 (AID 1086).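 Also: score merges 667 nm fluorescence with signal-to-noise of each printed compound spot.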 The conditions noted are these: higher = more signal.
A short description of experiment [10]: binders of probe aHhip on microarray, primary screen, stem cell growth factor project, biochemical, small-molecule microarray, fluorescence 635/667 (AID 1087).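 Also: score merges spot fluorescence at 667nm with spot signal to noise ratio.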 The conditions noted are these: higher = more signal.

Chain of Pro-neuregulin-1, membrane-bound isoform (Homo sapiens) (Q02297 whole entry, looked up, the tested form may be a part, canonical isoform): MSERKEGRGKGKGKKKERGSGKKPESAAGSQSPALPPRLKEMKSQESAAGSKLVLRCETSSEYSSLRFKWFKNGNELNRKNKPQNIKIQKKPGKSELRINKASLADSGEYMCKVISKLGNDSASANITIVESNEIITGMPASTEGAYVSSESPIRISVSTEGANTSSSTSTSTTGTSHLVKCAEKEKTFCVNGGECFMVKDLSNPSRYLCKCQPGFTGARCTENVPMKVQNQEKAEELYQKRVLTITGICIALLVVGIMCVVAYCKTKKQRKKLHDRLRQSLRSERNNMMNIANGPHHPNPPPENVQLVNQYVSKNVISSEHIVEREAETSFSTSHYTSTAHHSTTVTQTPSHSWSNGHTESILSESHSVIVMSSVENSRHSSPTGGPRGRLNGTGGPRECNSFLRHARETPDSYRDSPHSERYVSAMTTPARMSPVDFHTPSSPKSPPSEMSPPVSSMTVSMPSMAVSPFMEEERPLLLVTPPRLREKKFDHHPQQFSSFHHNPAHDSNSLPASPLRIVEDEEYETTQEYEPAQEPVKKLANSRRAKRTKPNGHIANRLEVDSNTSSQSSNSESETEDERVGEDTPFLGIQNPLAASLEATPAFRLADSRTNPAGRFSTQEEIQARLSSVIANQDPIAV

On to `O=C(NCC(O)CO)[C@]1(CCS(=O)(=O)c2ccccc2)N=C(c2ccc(OCCCO)cc2)O[C@@H]1c1ccccc1` (stereo not given in full), for which the composite z-score was 0.871 in [1]; 1.87 in experiment [2]; -0.0064 in experiment [3]; -0.299 in experiment [4]; 0.158 in [5]; 2.3 in [6]. The values for the composite z-score in experiment [7], in [9] and in experiment [10] were 1.3, 1.08 and -0.288, respectively. In [8], the z-score is 0.47 (inactive).

On to `CCCC[C@@H]1C[C@H]1[C@@H](NC(=O)c1ccccc1)c1ccccc1`, for which the composite z-score in experiment [1] is 0.343; in [2], -0.0895; in [3], 0.15; in experiment [4] it was 0.14; in experiment [5] it was 0.18; in [6] it was -0.392. In addition, the composite z-score in experiment [7] was -0.303; in experiment [9], 1.14; in experiment [10], 2.02. Also, the z-score in [8] is -0.0327 (inactive).

As to `Cc1ccc(C(C)CC(O)C2C=CC3C(=O)NC(=O)C3N2Nc2ccccn2)o1` (stereo not given), the composite z-score in [1] was -0.0428; in [2], 0.573; in experiment [3], -0.0951; in experiment [4], 0.174; in experiment [5], -0.0116; in experiment [6], 0.753. In addition, the composite z-score in [7] is 0.845; in experiment [9], 0.0821; in [10] it was -0.249. In addition, in [8], the z-score was 0.327 (inactive).

With `COc1ccc([Si](C)(C)[C@@H]2[C@@H](CCO)O[C@]3(C(=O)N(Cc4cccc(N5CCCCC5=O)c4)c4ccccc43)[C@H]2C)cc1`, the composite z-score was -0.191 in experiment [1]; 0.692 in [2]; -0.134 in experiment [3]; 0.877 in experiment [4]; 0.869 in experiment [5]; 1.06 in experiment [6]. In addition, the composite z-score is 0.967 in experiment [7], 0.263 in [9] and -0.0618 in [10]. Also, the z-score in [8] is -3.27 (inactive).

As for `Cc1c(NC(=O)/C(C#N)=C/C=C/c2ccccc2)c(=O)n(-c2ccccc2)n1C`, the composite z-score in experiment [1] was -0.438; in experiment [2], -0.0022; in [3], -0.0035; in [4], 0.286; in [5] it was 0.654; in experiment [6], 0.757. Besides, the composite z-score in experiment [7] turned out to be 0.825; in experiment [9], 0.003; in experiment [10], 0.237. The z-score in [8] was 4.07 (inactive).

Consider `CN1C(=O)C2C=CC(C(O)C(C)(C)C)N(Nc3ccccc3)C2C1=O` (stereo not given), for which the composite z-score is 0.207 in experiment [1]; -0.565 in [2]; -0.14 in experiment [3]; -0.181 in experiment [4]; 0.0262 in experiment [5]; 1.4 in experiment [6]. The composite z-score in experiment [7] is 0.291; in [9] it was 0.0082; in [10], -0.173. Besides, the z-score in [8] was -0.269 (inactive).

Turning to `CCOC(=O)C1=CC[C@@H](c2cccc(Cl)c2)N(S(=O)(=O)c2ccc(C)cc2)[C@H]1c1ccc(C#N)cc1`, the composite z-score is 0.128 in [1]; 0.0669 in experiment [2]; 0.104 in experiment [3]; 0.862 in experiment [4]; 1.65 in experiment [5]; 1.61 in experiment [6]. In addition, the composite z-score in [7] was 1.15; in experiment [9], 0.751; in experiment [10], 0.0274. Also, the z-score in experiment [8] is -0.534 (inactive).

For `CN1C(=O)C2C=CC(C(O)C3=C[C@H]4C[C@@H](C3)C4(C)C)N(Nc3ccc([N+](=O)[O-])cc3[N+](=O)[O-])C2C1=O` (stereo not given in full), the composite z-score in [1] came to 0.574; in experiment [2] it was 0.156; in [3] it was 0.15; in experiment [4] it was 0.733; in experiment [5], 1.66; in experiment [6] it was 1.51. Further, the composite z-score in experiment [7] turned out to be 1.33; in experiment [9] it was 0.642; in experiment [10] it was 0.0826. Besides, the z-score in experiment [8] is 0.0285 (inactive).

Take `COC(=O)c1nc2oc1CC[C@@H](CO)NC(=O)N(C)Cc1cn(nn1)C[C@H](Cc1ccccc1)NC2=O`: the composite z-score is 0.0478 in experiment [1]; -0.871 in [2]; -0.0982 in [3]; 0.0055 in experiment [4]; 0.242 in [5]; 1.01 in experiment [6]. The values for the composite z-score in experiment [7], in experiment [9] and in experiment [10] were 1.09, -0.324 and -0.226, respectively. Also, the z-score in experiment [8] is -0.605 (inactive).

Consider `C=CCC(OC(C)=O)[C@@H]1[C@@H](N(Cc2cc3ccccc3o2)C(=O)c2ccc(-c3ccccc3)cc2)c2cc(OCCCO)ccc2N1C(=O)Cc1ccc2ccccc2c1` (stereo not given in full), for which the composite z-score in experiment [1] is 0.179; in experiment [2] it was -0.499; in [3], -0.0428; in [4], 0.101; in experiment [5] it was -0.14; in experiment [6], -0.0892. Moreover, the results for the composite z-score in experiment [7], in [9] and in experiment [10] were -0.5, 0.261 and 0.17, respectively. Also, in [8], the z-score was -1.28 (inactive).

Regarding `CCCCCCCCCCC(O)C1C=CC2C(=O)N(c3ccccc3)C(=O)C2N1Nc1ccc([N+](=O)[O-])cc1` (stereo not given), the composite z-score in experiment [1] was -0.325; in [2], 0.112; in [3] it was -0.0107; in experiment [4], 0.461; in [5], 1.44; in experiment [6], 1.11. Besides, the composite z-score in experiment [7] was 1.05; in experiment [9] it was 0.574; in experiment [10], -0.199. In addition, the z-score in [8] is 1.39 (inactive).

On to `O=C1C2C=CC(C(O)CCc3ccccc3)N(Nc3ccccc3)C2C(=O)N1c1ccccc1` (stereo not given), for which the composite z-score in experiment [1] stood at 0.572; in [2], 1.83; in experiment [3], 0.288; in experiment [4] it was 0.83; in experiment [5], 1.61; in [6], 2.09. Also, the composite z-score in [7] is 1.22; in experiment [9], 1.15; in [10], -0.0645. Further, in experiment [8], the z-score is 0.0878 (inactive).

With `COCCOC(=O)N1C(=O)[C@@]2(c3cc(C#CCCO)ccc31)[C@H](C(=O)NC[C@H](O)c1ccccc1)[C@H]1C(=O)O[C@H](c3ccccc3)[C@H](c3ccccc3)N1[C@@H]2c1ccc(OCCO)cc1`, the composite z-score in experiment [1] was 0.664; in [2], 0.271; in experiment [3], -0.114; in experiment [4] it was 0.208; in experiment [5] it was 1.08; in experiment [6], 1.27. Moreover, the composite z-score is 1.16 in experiment [7], 0.152 in experiment [9] and -0.11 in experiment [10]. Further, in experiment [8], the z-score was 0.469 (inactive).

For the compound `C=CCN1C(=O)[C@@]2(O[C@@H](CCO)[C@H]([Si](C)(C)c3ccc(OC)cc3)[C@H]2C)c2cc(N3C(=O)COc4ccccc43)ccc21`, the composite z-score is -0.351 in [1]; 0.28 in experiment [2]; -0.0293 in experiment [3]; 1.02 in experiment [4]; 0.227 in [5]; 1.02 in experiment [6]. The composite z-score is 0.746 in [7], 0.975 in experiment [9] and -0.358 in experiment [10]. In addition, the z-score in experiment [8] was -1.54 (inactive).
